{
  "source": "PubChem BioAssay (Tox21)",
  "note": "Inconclusive results are not listed. Activity calls are given as the source filed them. Calls follow the shape of the dose curve; as a rule, active = well fitted activation curve with a large enough effect in the repeat runs; inconclusive = weak or mixed curves; inactive = flat fitted curve, though single readings scatter. % is scaled to controls: 0 for no effect and ±100 for the full control effect; potency is read from the fitted curve at half-maximal effect.",
  "data": [
    {"experiment": "A CellTox Green Cytotoxicity Assay to monitor cytotoxicity in HepG2 cells - 40 hour (AID 1224879); also: nearly all actives have a fitted effect of over 40% in size", "settings": "CellTox Green fluorescence; series mostly up to 76.8 µM; cytotoxicity increase: at the top concentration", "outline": "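HepG2 cells were seeded together with the CellTox Green dye at 600 cells/well, left 5 h at 37 C/5% CO2, then given compounds in DMSO. Fluorescence from dye bound to dead-cell DNA was read repeatedly over 40 h of treatment at 37 C.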", "values": [
      {"smiles": "CCS(=O)(=O)c1ccc(OC)c(C(=O)OC)c1", "cytotoxicity increase": "-13.8% [at 35.3 µM] (inactive)"},
      {"smiles": "Brc1c(NC2=NCCN2)ccc2nccnc12", "cytotoxicity increase": "-1.18% [at 35.3 µM] (inactive)"},
      {"smiles": "COC(=O)CC(C)=O", "cytotoxicity increase": "-2.1% (inactive)"},
      {"smiles": "NC(=O)c1ccc(N)cc1", "cytotoxicity increase": "-3.27% (inactive)"},
      {"smiles": "Cc1cnc(NS(=O)(=O)c2ccc(N)cc2)nc1", "cytotoxicity increase": "-1.45% [at 35.3 µM] (inactive)"},
      {"smiles": "COc1nc(N)nc2c1ncn2[C@@H]1O[C@H](CO)[C@@H](O)[C@@H]1O", "cytotoxicity increase": "-10.8% [at 35.3 µM] (inactive)"},
      {"smiles": "CC(C)CNCC(C)C", "cytotoxicity increase": "-1.91% (inactive)"},
      {"smiles": "O=C(c1ccccc1)C1CCCCC1", "Potency": "49 µM (active)"},
      {"smiles": "CN1CCCC1", "cytotoxicity increase": "-0.925% (inactive)"},
      {"smiles": "CC(C)(O)C(=O)c1ccccc1", "cytotoxicity increase": "-13.3% (inactive)"},
      {"smiles": "COC(=O)c1ccc(C)cc1C1=NC(C)(C(C)C)C(=O)N1", "note": "(stereo not given)", "cytotoxicity increase": "2.51% (inactive)"},
      {"smiles": "CCCCC(CC)COC(=O)c1ccccc1O", "note": "(stereo not given)", "cytotoxicity increase": "-2.83% [at 35.3 µM] (inactive)"},
      {"smiles": "Nc1cc(=O)[nH]c(N)n1", "cytotoxicity increase": "-11.4% [at 35.3 µM] (inactive)"},
      {"smiles": "O=C(O)CCCc1ccccc1", "cytotoxicity increase": "-42.2% [at 35.3 µM] (inactive)"},
      {"smiles": "c1ccc([C@H]2CN3CCSC3=N2)cc1", "cytotoxicity increase": "-10.8% [at 35.3 µM] (inactive)"},
      {"smiles": "CCOC(=O)CCC(C)=O", "cytotoxicity increase": "-1.02% (inactive)"},
      {"smiles": "COc1ccc2c(c1)CCCC2=O", "cytotoxicity increase": "5.11% [at 35.3 µM] (inactive)"},
      {"smiles": "C[C@H](NC(CCc1ccccc1)C(=O)O)C(=O)N1CCC[C@H]1C(=O)O", "note": "(stereo not given in full)", "cytotoxicity increase": "-6.25% [at 35.3 µM] (inactive)"},
      {"smiles": "CC(=O)OCC(=O)[C@@]1(O)CCC2C3CCC4=CC(=O)CC[C@]4(C)C3[C@@H](O)C[C@@]21C", "note": "(stereo not given in full)", "cytotoxicity increase": "-4.74% [at 35.3 µM] (inactive)"},
      {"smiles": "C[C@](N)(Cc1ccc(O)cc1)C(=O)O", "cytotoxicity increase": "-2.6% [at 6.97 µM] (inactive)"},
      {"smiles": "COC(=O)NN", "cytotoxicity increase": "1.76% (inactive)"},
      {"smiles": "CCCCCOC(=O)CCCCC", "cytotoxicity increase": "-21.9% (inactive)"},
      {"smiles": "CCCCCCCCCCCCCC=O", "cytotoxicity increase": "0.942% [at 6.97 µM] (inactive)"},
      {"smiles": "CC(=O)N(CC(O)CO)c1c(I)c(C(=O)NCCO)c(I)c(C(=O)NCC(O)CO)c1I", "note": "(stereo not given)", "cytotoxicity increase": "-10.4% [at 35.3 µM] (inactive)"},
      {"smiles": "CN1CC(=O)NC1=N", "cytotoxicity increase": "-12.9% [at 35.3 µM] (inactive)"}
    ]}
  ]
}
